The text below walks through data of PubChem BioAssay (Tox21).

Each structure is given as a SMILES string. Where “and” joins values, the source holds several entries; their conditions need not be identical. Equal values may be shown once. Results filed as inconclusive are left out. Where a structure was tested more than once in an assay, its records may differ in their call. Calls of active or inactive are those of the source. Unless noted, calls follow the shape of the dose curve; as a rule, active = well fitted curve in the direction sought with a large enough effect in the repeat runs; inconclusive = weak or mixed curves; inactive = no such curve, though single readings can be large; an effect the other way counts as inactive or inconclusive.

The nature of experiment [1]: qHTS assay to identify small molecule antagonists of the progesterone receptor (PR) signaling pathway - cell viability counter screen (AID 1346798). Also: series mostly up to about 92 µM; nearly all actives have a fitted effect of over 50% in size. Put shortly:
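In the same plates used for the beta-lactamase readout, cell viability of compound- and R5020-treated PR-UAS-bla HEK293T cells (16 hr, 37C) was assessed by CellTiter-Glo luminescence.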

A short description of experiment [2]: qHTS assay to identify small molecule agonists of the progesterone receptor (PR) signaling pathway - cell viability counter screen (AID 1346799; calls by dose curve; also: nearly all actives have a fitted effect of over 45% in size; also: potency is read from the fitted curve at half-maximal effect). Put shortly:
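Multiplexed viability read: CellTiter-Glo luminescence, 30 min RT, following LiveBLAzer FRET measurement on PR-UAS-bla HEK293T cells exposed to compounds 16 hr.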

Experiment [3] can be described thus: qHTS assay to identify small molecule agonists of the TGF-beta/Smad signaling pathway - cell viability counter screen (AID 1346829). Also: nearly all actives have a fitted effect of over 45% in size. Also: potency is read from the fitted curve at half-maximal effect. Put shortly:
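Same-well cytotoxicity: CellTiter-Glo added after the 2 hr room-temperature beta-lactamase substrate step, luminescence measured 30 min later; cells had 5 hr of compound at 37 C.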

The target in experiment [4] is Thyrotropin-releasing hormone receptor (Homo sapiens) (UniProt P34981). Nature of the experiment: qHTS assay to identify small molecule agonists of the thyrotropin-releasing hormone receptor (TRHR) signaling pathway (AID 1346891; calls by dose curve; also: potency is read from the fitted curve at half-maximal effect; as to activation: series mostly up to about 58 µM). Put shortly:
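Readout was intracellular calcium fluorescence in TRHR-Hek293 cells. Cells were incubated 18 h, dye-loaded 2 h at 37 °C, and treated with compound in agonist mode.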

Experiment [5] in a line: Human pregnane X receptor (PXR) small molecule agonists, qHTS cell viability counter screen (AID 1346977). Also: nearly all actives have a fitted effect of over 50% in size. Also: potency is read from the fitted curve at half-maximal effect. Put shortly: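 In each well, the PXR reporter HepG2 line was checked for viability: CellTiter-Fluor reagent added 23hr post-dosing, fluorescence read after 1hr incubation at 37C.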
Experiment [6] can be described thus: Caspase-3/7 induction in HepG2 cells by small molecules, qHTS assay (AID 1346978). Also: nearly all actives have a fitted effect of over 15% in size. Also: potency is read from the fitted curve at half-maximal effect. In a few lines:
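Wild-type HepG2 cells (2,000/well) were settled 5 h at 37 C, 5% CO2, then exposed to compounds in DMSO for 17 h. Caspase-3/7 activity was read by luminescence 30 min after adding Caspase-Glo 3/7 reagent at room temperature.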

Experiment [7] can be described thus: Caspase-3/7 induction in CHO-K1 cells by small molecules, qHTS cell viability counter screen (AID 1346979). Also: nearly all actives have a fitted effect of over 35% in size. Also: potency is read from the fitted curve at half-maximal effect. In a few lines: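 Following a 5hr settling period, CHO-K1 cells at 1,500 per well received DMSO-dissolved compounds. Cell viability was quantified 16hr later by CellTiter-Fluor fluorescence, measured after 1hr with reagent at 37C.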
Experiment [8] can be described thus: Caspase-3/7 induction in CHO-K1 cells by small molecules, qHTS assay (AID 1346980). Also: nearly all actives have a fitted effect of over 15% in size. Also: potency is read from the fitted curve at half-maximal effect. In a few lines:
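Wild-type cells were seeded at 1,500 per well and settled 5 hr at 37 C, 5% CO2, then exposed to DMSO-dissolved compounds for 17 hr. Caspase-Glo 3/7 reagent was added, and luminescence was read after 30min at room temperature.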

In experiment [9] the target is Nuclear receptor subfamily 1 group I member 2 (Homo sapiens) (UniProt O75469). Put plainly: Human pregnane X receptor (PXR) small molecule agonists, qHTS assay (AID 1346982). Also: nearly all actives have a fitted effect of over 35% in size. Also: potency is read from the fitted curve at half-maximal effect. In a few lines:
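Tox21 qHTS; PXR-Luc HepG2; compounds pinned from DMSO; 24 hr, 37 C; ONE-Glo luciferase detection, 30 min room temperature.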

The target in experiment [10] is Cytochrome P450 2D6 (Homo sapiens) (UniProt P10635). Put plainly: Cytochrome P450 Family 2 Subfamily D Member 6 (CYP2D6) small molecule antagonists: luciferase reporter qHTS assay (AID 1671196). Also: nearly all actives have a fitted effect of over 50% in size. Also: potency is read from the fitted curve at half-maximal effect. Put shortly:
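Room-temperature luminescent CYP2D6 activity assay: compound preincubated 10 min with enzyme–substrate mix, NADPH-initiated reaction 1 h, detection reagent 20 min before reading.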

The target of experiment [11] is Cytochrome P450 2C19 (Homo sapiens) (UniProt P33261). Nature of the experiment: Cytochrome P450 Family 2 Subfamily C Member 19 (CYP2C19) small molecule antagonists: luciferase reporter qHTS assay (AID 1671197). Also: nearly all actives have a fitted effect of over 65% in size. Also: potency is read from the fitted curve at half-maximal effect. In a few lines:
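Quantitative high-throughput screen of the Tox21 library using CYP2C19 with proluciferin substrate. Reaction: NADPH regeneration, 37C, 1 h, after 10 min compound preincubation at room temperature. Readout: luminescence.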

A short description of experiment [12]: qHTS assay to identify small molecule antagonists of the TGF-beta/Smad signaling pathway - cell viability counter screen (AID 1346824). Also: nearly all actives have a fitted effect of over 50% in size. Also: potency is read from the fitted curve at half-maximal effect. Put shortly: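 SBE-bla HEK 293T cells were plated overnight at 37 C, then given compounds in DMSO plus TGF-beta1 (added as 0.25 ng/mL solution) for 5 hr. After the bla read, CellTiter-Glo was added to the same wells and luminescence read after 30 min at room temperature.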

Experiment [13] in a line: qHTS assay to identify small molecule agonists of the TGF-beta/Smad signaling pathway (AID 1346859; active = well fitted activation curve with a large enough effect in the signal ratio in the repeat runs, not every such curve was filed as active; the % refers to the signal ratio; also: series mostly up to about 77 µM). In a few lines: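 Screening used HEK 293T SBE-bla cells at 4,000/well. Test agents: 5 hr, 37 C. Detection: FRET substrate, 2 hr RT, then excitation 405 nm with emissions at 460 and 530 nm.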
The target in experiment [14] is Thyrotropin-releasing hormone receptor (Homo sapiens) (UniProt P34981). Put plainly: qHTS assay to identify small molecule antagonists of the thyrotropin-releasing hormone receptor (TRHR) signaling pathway (AID 1346877; active = well fitted inhibition curve with a large enough effect in the repeat runs, not every such curve was filed as active; also: series mostly up to about 51 µM). In a few lines: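 Calcium signal in dye-loaded TRHR/HEK293 cells; compounds added 5 min before TRH (1 nM final); fluorescence monitored 3 min at 1 s steps.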
Thyrotropin-releasing hormone receptor (Homo sapiens), sequence (P34981 whole entry, looked up): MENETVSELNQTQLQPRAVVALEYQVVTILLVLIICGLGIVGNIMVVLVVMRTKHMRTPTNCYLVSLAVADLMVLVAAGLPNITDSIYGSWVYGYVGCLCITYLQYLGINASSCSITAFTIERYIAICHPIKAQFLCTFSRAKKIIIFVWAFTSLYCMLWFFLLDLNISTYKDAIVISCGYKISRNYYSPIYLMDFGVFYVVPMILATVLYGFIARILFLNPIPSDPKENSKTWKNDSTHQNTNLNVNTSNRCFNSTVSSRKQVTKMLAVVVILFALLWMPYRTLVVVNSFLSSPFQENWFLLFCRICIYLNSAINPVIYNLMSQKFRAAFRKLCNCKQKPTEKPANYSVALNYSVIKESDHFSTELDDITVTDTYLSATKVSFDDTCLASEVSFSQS

Experiment [15] in a line: Caspase-3/7 induction in HepG2 cells by small molecules, qHTS cell viability counter screen (AID 1346981). Also: nearly all actives have a fitted effect of over 30% in size. Also: potency is read from the fitted curve at half-maximal effect. In a few lines:
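After a 5-hr attachment period at 37 C and 5% CO2, wild-type HepG2 cells received compounds in DMSO. Sixteen hours later CellTiter-Fluor was dispensed and the fluorescent signal quantified after a further hour.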

Experiment [16] addresses Nuclear receptor subfamily 1 group I member 2 (Rattus norvegicus) (UniProt Q9R1A7). Put plainly: Rat pregnane X receptor (rPXR) activation by small molecules, qHTS assay (AID 1346983). Also: nearly all actives have a fitted effect of over 20% in size. To be noted: rPXR luciferase reporter cells, One-Glo luminescence, 24 h; max activation: stronger effect = higher value. Put shortly:
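Cell-based rPXR luciferase reporter assay, 2,000 cells per well, rested 5hr at 37 C before compound addition in DMSO, then 24 hr at 37 C. One-Glo reagent was added and luminescence read after 30 min at room temperature.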

Experiment [17] concerns the target Nuclear receptor subfamily 1 group I member 2 (Homo sapiens) (UniProt O75469). Put plainly: Human pregnane X receptor (PXR) activation by small molecules, qHTS assay (AID 1346985). Also: nearly all actives have a fitted effect of over 40% in size. Also: potency is read from the fitted curve at half-maximal effect. In a few lines: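 DPX-2 cells (HepG2 co-transfected with a PXR response element and a CYP3A4-promoter luciferase construct) were seeded at 2,000 per well, rested 5 hr at 37C, then exposed to DMSO-dissolved compounds for 24 hr. Activation was read as luciferase luminescence.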

For experiment [18] the target is unchanged. Nature of the experiment: CYP3A4 induction through human pregnane X receptor (PXR) by small molecules, qHTS assay (AID 1346984). Also: nearly all actives have a fitted effect of over 40% in size. In a few lines:
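Cells (DPX-2; HepG2 with PXR element plus CYP3A4-promoter luciferase) settled 5hr, then were treated 24hr at 37C. A 3hr, 3uM-final Luciferin-IPA step preceded luminescence measurement with One-Glo.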
% is scaled to controls: 0 for no effect and ±100 for the full control effect.

Nuclear receptor subfamily 1 group I member 2 (Homo sapiens), sequence (O75469 whole entry, looked up): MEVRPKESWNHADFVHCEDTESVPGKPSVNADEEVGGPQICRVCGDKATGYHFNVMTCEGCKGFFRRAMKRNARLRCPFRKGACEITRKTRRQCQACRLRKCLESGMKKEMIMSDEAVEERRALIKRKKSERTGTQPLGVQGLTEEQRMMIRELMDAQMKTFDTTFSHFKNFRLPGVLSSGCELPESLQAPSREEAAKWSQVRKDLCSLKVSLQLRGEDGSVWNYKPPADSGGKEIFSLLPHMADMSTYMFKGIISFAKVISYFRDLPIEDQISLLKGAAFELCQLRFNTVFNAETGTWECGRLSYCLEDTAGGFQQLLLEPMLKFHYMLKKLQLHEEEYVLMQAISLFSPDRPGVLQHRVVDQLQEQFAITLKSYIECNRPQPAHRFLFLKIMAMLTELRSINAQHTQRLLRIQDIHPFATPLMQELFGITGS
Nuclear receptor subfamily 1 group I member 2 (Rattus norvegicus), sequence (Q9R1A7 whole entry, looked up): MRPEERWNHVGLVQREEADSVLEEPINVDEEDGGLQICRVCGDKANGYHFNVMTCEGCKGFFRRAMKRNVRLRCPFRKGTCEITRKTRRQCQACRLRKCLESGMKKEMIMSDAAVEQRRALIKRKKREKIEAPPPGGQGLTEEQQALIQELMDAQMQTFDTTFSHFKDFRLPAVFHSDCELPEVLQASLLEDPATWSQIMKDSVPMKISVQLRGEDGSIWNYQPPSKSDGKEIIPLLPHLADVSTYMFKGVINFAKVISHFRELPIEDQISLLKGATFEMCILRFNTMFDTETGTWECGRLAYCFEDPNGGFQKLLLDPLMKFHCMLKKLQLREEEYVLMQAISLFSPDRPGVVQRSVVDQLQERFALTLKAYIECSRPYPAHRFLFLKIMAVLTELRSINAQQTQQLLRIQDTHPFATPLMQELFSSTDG
Cytochrome P450 2C19 (Homo sapiens), sequence (P33261 whole entry, looked up): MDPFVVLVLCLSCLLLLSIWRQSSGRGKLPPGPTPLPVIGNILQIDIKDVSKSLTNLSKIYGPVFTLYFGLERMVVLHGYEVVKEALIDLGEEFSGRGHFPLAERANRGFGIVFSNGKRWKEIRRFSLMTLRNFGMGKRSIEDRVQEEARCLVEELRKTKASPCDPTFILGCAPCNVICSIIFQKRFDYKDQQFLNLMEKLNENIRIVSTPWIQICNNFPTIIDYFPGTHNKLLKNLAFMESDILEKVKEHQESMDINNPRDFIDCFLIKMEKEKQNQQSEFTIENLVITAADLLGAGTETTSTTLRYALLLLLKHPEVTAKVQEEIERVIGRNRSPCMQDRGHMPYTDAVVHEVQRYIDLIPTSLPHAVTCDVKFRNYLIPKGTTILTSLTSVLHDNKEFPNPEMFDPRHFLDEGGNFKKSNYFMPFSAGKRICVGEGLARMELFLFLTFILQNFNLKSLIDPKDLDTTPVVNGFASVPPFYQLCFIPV
Cytochrome P450 2D6 (Homo sapiens), sequence (P10635 whole entry, looked up): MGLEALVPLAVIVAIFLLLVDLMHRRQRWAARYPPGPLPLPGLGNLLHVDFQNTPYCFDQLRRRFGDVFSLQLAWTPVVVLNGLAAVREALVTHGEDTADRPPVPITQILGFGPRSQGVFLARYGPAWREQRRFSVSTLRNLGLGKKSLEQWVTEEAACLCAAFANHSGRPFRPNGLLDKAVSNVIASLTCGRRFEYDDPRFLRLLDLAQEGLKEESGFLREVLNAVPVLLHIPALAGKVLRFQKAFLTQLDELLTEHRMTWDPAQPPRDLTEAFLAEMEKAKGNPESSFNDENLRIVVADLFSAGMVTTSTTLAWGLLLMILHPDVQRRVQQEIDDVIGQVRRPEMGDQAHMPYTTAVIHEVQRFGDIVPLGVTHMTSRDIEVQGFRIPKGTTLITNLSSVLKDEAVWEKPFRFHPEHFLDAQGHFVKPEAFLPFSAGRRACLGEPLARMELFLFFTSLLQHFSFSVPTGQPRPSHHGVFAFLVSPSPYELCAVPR

Turning to `CC(=O)Nc1ccc(O)cc1`, the Potency result in experiment [1], in experiment [2], in [3], in [4], in experiment [5] and in experiment [6] was “inactive” in each case. In addition, the Potency result in experiment [7], in [8], in [9] and in experiment [11] was “inactive” throughout. Besides, the Potency in experiment [10] is 32.9 µM (active) and inactive.
With `Cc1ccc2ccc3cccc4ccc1c2c34`, the values for the Potency in experiment [2], in experiment [10] and in experiment [11] were 27.3 µM (active), 63.2 µM (active) and 28.2 µM (active), respectively. In addition, the Potency result in experiment [12], in experiment [3], in experiment [13], in experiment [14], in experiment [4] and in experiment [5] was “inactive” each time. Also, the Potency entry in experiment [6], in [7], in [8], in experiment [15] and in experiment [9] was “inactive” throughout.
On to `C[n+]1c2cc(N)ccc2cc2ccc(N)cc21` (tested in a mixture with another compound), for which the Potency result in experiment [12], in experiment [3] and in experiment [14] was “inactive” in each case. The Potency in experiment [4] is 7.56 µM (active); in experiment [6], 9.44 µM (active); in experiment [10], 15.5 µM (active); in experiment [11], 38.9 µM (active). In experiment [16], the max activation was -10.5% (inactive).
For `COc1ccc(-n2nc(CCC(=O)N(C)O)cc2-c2ccc(Cl)cc2)cc1`, the Potency result in [12], in experiment [3], in experiment [13], in experiment [14], in experiment [6] and in experiment [8] was “inactive” throughout. The Potency is 29.8 µM (active) in experiment [9] and 8.71 µM (active) in experiment [11].
Consider `COc1ccccc1OCCNCC(O)COc1cccc2[nH]c3ccccc3c12` (centres undefined), for which the Potency in experiment [2] is 15 µM (active); in experiment [5], 23.7 µM (active); in experiment [7], 29.8 µM (active); in experiment [9] it was 8.41 µM (active); in experiment [17], 22.4 µM (active); in experiment [10] it was 1.55 µM (active). Moreover, the Potency in [11] is 5.49 µM (active). Further, the Potency entry in experiment [12], in experiment [3], in experiment [13], in experiment [14], in [4] and in experiment [8] was “inactive” in each case. Also, the max activation in experiment [16] was 7.65% (inactive).
Regarding `N#CSCSc1nc2ccccc2s1`, the Potency result in experiment [2] and in experiment [13] was “inactive” each time. The Potency in [5] is 19.3 µM (active); in experiment [7], 17.2 µM (active); in [8], 6.86 µM (active); in experiment [9], 7.7 µM (active); in experiment [10], 10 µM (active); in experiment [11], 39.9 µM (active).
As for `C/C=C/c1ccc(OC)c(OC)c1`, the Potency entry in [2], in experiment [3], in experiment [13], in experiment [5], in experiment [6] and in experiment [7] was “inactive” each time. Also, the Potency result in experiment [15] and in experiment [9] was “inactive” in each case. Besides, the Potency in experiment [11] is 71 µM (active).
Take `Cc1ccc(N)cc1O`: the Potency entry in experiment [3], in [4], in [6] and in [15] was “inactive” each time. In addition, the Potency in [7] is 52.9 µM (active); in experiment [9], 34.4 µM (active); in [10], 3.66 µM (active); in experiment [11] it was 3.56 µM (active).
With `CC1=C(/C=C/C(C)=C/C=C/C(C)=C/C(=O)Nc2ccc(O)cc2)C(C)(C)CCC1`, the Potency result in experiment [12], in experiment [3], in experiment [13], in experiment [14], in [4] and in [18] was “inactive” throughout. The Potency entry in [17] is “inactive”. In addition, the Potency in experiment [5] is 49.8 µM (active) and 26.6 µM (active); in experiment [6], 70.3 µM (active) and 29.8 µM (active); in experiment [7], 44.4 µM (active) and 21.1 µM (active); in experiment [15], 55.9 µM (active) and 26.6 µM (active); in [9] it was 19.8 µM (active) and inactive; in experiment [10], 13.8 µM (active). Moreover, the Potency in [11] is 41 µM (active) and 27.5 µM (active). In experiment [16], the max activation is -17.3% (inactive).
Take `CN(C)CCOC(c1ccccc1)c1ccccc1` (tested in a mixture with another compound): the Potency entry in experiment [12], in [3], in [13], in [14], in experiment [4] and in [6] was “inactive” throughout. In [8], the Potency result was “inactive”. In addition, the Potency in [9] was 61.6 µM (active).
As for `CCN=C1C=CC(=C(c2ccc(N(CC)CC)cc2)c2ccc(N(CC)CC)cc2)c2ccccc21`, the Potency in [12] is 27.4 µM (active); in experiment [3], 24.4 µM (active); in [5] it was 0.682 µM (active); in experiment [7], 0.963 µM (active); in [15], 8.58 µM (active); in experiment [9], 0.0242 µM (active). Moreover, the values for the Potency in [10] and in [11] were 12.6 µM (active) and 17.7 µM (active), respectively. Moreover, the Potency entry in [4], in experiment [6] and in experiment [8] was “inactive” in each case.
